According to PubChem BioAssay (NCI):
About 83,000 compounds went through this panel and 20% of them were active in at least one assay; those are over-represented in the sample as a whole.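 Values shown are percent growth following 48 h exposure of cells in 96-well plates to a single concentration of compound; below 10 was considered active.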 Calls of active or inactive are those of the source.

How the values were obtained:
Test in all cases: NCI-60 one-dose screen, 48 h (100 = growth as untreated, 0 = no growth, -100 = all killed)
Conditions in all cases: 10 µM unless noted
[1] = tested on: NCI-H23 lung
[2] = tested on: NCI-H226 lung
[3] = tested on: HOP-62 NSCLC
[4] = tested on: NCI-H460 lung
[5] = tested on: HOP-92 NSCLC
[6] = tested on: NCI-H522 lung
[7] = tested on: A549/ATCC NSCLC
[8] = tested on: 786-0 renal
[9] = tested on: COLO 205 colon
[10] = tested on: NCI-H322M lung

Measured: growth

C#Cc1cccc(Nc2ncnc3cc(OCCOC)c(OCCOC)cc23)c1
active: [6] -6.57%
inactive: [1] 74.9% | [2] 75.4% | [3] 63% | [4] 55.8% | [5] 72.8% | [7] 41.5% | [8] 57.5% | [9] 60.8%

Cn1cnc2c(F)c(Nc3ccc(Br)cc3Cl)c(C(=O)NOCCO)cc21
inactive: [1] 25.7% | [2] 55.3% | [3] 28.6% | [4] 60.2% | [6] 44.4% | [7] 35.8% | [8] 71.1%
active: [5] -0.548% | [9] -3.79%

N#Cc1cc2[nH]c3ccc(OC(F)(F)F)cc3c2oc1=O
inactive: [1] 83.7% | [2] 82.4% | [3] 56.6% | [4] 87.6% | [5] 104% | [6] 42.4% | [7] 91.3% | [8] 93.9% | [9] 86.8%

COc1cc2c(Nc3ccc(Br)cc3F)ncnc2cc1OCC1CCN(C)CC1
inactive: [1] 52.5% | [2] 57.5% | [3] 19.5% | [4] 39.9% | [7] 22.9% | [8] 15.3%
active: [5] -12.9% | [6] -31.3% | [9] -13.9%

O=C(CNc1nnc(-c2ccc(Cl)cc2)o1)Nc1ccc(-c2nc3ccccc3s2)cc1
inactive: [1] 88.7% | [2] 82.9% | [3] 107% | [4] 99.7% | [5] 87.9% | [6] 77.1% | [7] 95.8% | [8] 101% | [9] 104%

COc1ccc(OC)c(NC2=C(SCCc3ccccc3)C(=O)c3ccccc3C2=O)c1
inactive: [1] 45.2% | [2] 78.8% | [3] 97.8% | [4] 91.6% | [5] 77.8% | [6] 73% | [7] 87.2% | [8] 100% | [9] 95.6%

C=CC(=O)N1CCC[C@@H](n2nc(-c3ccc(Oc4ccccc4)cc3)c3c(N)ncnc32)C1
active: [6] 1.41%
inactive: [1] 95.3% | [2] 45% | [3] 73.1% | [4] 90% | [5] 28.3% | [7] 46.6% | [8] 30.4% | [9] 61.3%

C=CC[n+]1c(/C=C2\Sc3ccccc3N2C)sc(-c2ccccc2)c1-c1ccccc1
inactive: [2] 10.3% | [3] 17.8% | [7] 14.2% | [8] 16.8%
active: [1] 0.426% | [4] 8.83% | [5] -12.5% | [6] -7.57%

COCCOc1cnc2ccn([C@H](C)c3nnc4c(F)cc(-c5cnn(C)c5)cn34)c(=O)c2c1
inactive: [1] 51.1% | [2] 68.8% | [3] 89.2% | [4] 75.6% | [5] 85.3% | [6] 87.7% | [7] 65.7% | [8] 108% | [9] 106%

NC(=O)N1N=C(c2ccc(Cl)cc2)CC1c1cn(-c2ccccc2)nc1-c1ccc(Cl)cc1 (centres undefined)
inactive: [1] 56.5% | [2] 30.1% | [3] 37.8% | [4] 41.9% | [5] 49.7% | [6] 56.9% | [7] 41.3%
active: [8] -7.43%

Cc1ccc(C(=O)Nc2ccc(CN3CCN(C)CC3)c(C(F)(F)F)c2)cc1C#Cc1cnc2cccnn12
active: [1] -84.8% | [2] -96.8% | [3] -93.6% | [4] -83.3% | [5] -74.1% | [6] -86.6% | [7] -95.1% | [8] -91% | [9] -88.2%

O=C(NC1CCNCC1)c1[nH]ncc1NC(=O)c1c(Cl)cccc1Cl
active: [1] -12.1% | [2] 0.903% | [3] -18.5% | [4] 8.4% | [5] -6.06% | [6] -23% | [7] 8.09% | [8] 2.33%

CCN(CC)Cc1cc(Nc2cc(C(F)(F)F)c(C#N)c3nc4ccccc4n23)ccc1O
inactive: [1] 17.2% | [2] 16.5% | [3] 14% | [8] 11.9%
active: [4] 6.25% | [6] -55.3% | [7] 6.97% | [9] -31.4%

O=C(Nc1cn[nH]c1-c1nc2ccc(CN3CCOCC3)cc2[nH]1)NC1CC1
inactive: [1] 23.5% | [4] 34.4% | [6] 11.5% | [7] 48.6% | [8] 13.6%
active: [2] 6.37% | [3] -9.72% | [5] -2.75% | [9] -39%

CCn1c(-c2nonc2N)nc2c(C#CC(C)(C)O)ncc(OC[C@H]3CCCNC3)c21
inactive: [1] 78.7% | [10] 75.2% | [3] 73% | [4] 56.6% | [5] 178% | [6] 12.7% | [7] 87.8% | [8] 26.7%

O=C(Nc1ccc(Nc2ncnc3sc4c(c23)CCOC4)cc1)Nc1ccc(Cl)c(C(F)(F)F)c1
inactive: [1] 86% | [2] 103% | [3] 116% | [4] 99.7% | [5] 89% | [6] 66.5% | [7] 99.3% | [8] 107% | [9] 104%

CC12O[C@H](C[C@@H](OC(=O)CCC(=O)O)[C@H]1O)n1c3ccccc3c3c4c(c5c6ccccc6n2c5c31)C(=O)NC4=O
inactive: [1] 12.3% | [3] 13.5% | [4] 20.2% | [6] 21% | [7] 13.8% | [8] 36.8%
active: [2] 9.15% | [5] 7.85% | [9] -16.4%

S=C(NCc1ccc2c(c1)OCO2)N1CCN(c2ncnc3c2oc2ccccc23)CC1
inactive: [1] 44.1% | [2] 28.7% | [3] 30.7% | [4] 31.8% | [5] 38.1% | [6] 22.6% | [7] 25.6% | [8] 47.5%
active: [9] 4.16%

CC(=O)C(C(C)=O)C(c1ccccc1)C(C(C)=O)C(C)=O
inactive: [1] 98.6% | [2] 90.9% | [3] 98.4% | [4] 105% | [5] 97.5% | [6] 91.7% | [7] 89.3% | [8] 97.2% | [9] 104%

COc1cc(C(=O)NNC(=O)c2ccc(NC(=O)CCl)cc2)cc(OC)c1OC
inactive: [1] 78.9% | [2] 95.5% | [3] 72.7% | [4] 99.5% | [5] 99% | [7] 77% | [8] 95.3% | [9] 106%
active: [6] -34.4%

O=C1CSC(c2c(F)cccc2Cl)N1NC(=O)C(O)(c1ccccc1)c1ccccc1 (centres undefined)
inactive: [1] 98.7% | [2] 95.3% | [3] 86.8% | [4] 113% | [5] 86.3% | [6] 88.4% | [7] 96.2% | [8] 97% | [9] 104%

Cc1cc(N(CCNc2ccnc3cc(Cl)ccc23)Cc2ccc3c(c2)OCO3)nc(N2CCCC2)n1
inactive: [1] 20.8% | [10] 13.5% | [5] 60.5%
active: [3] -25.8% | [4] -9.96% | [6] -28.7% | [7] 8.39% | [8] -92% | [9] -78.2%

Nc1c2c(c(O)c3c1=C(CO)C=N3)=NCCS2
active: [1] -43.9% | [10] -96% | [3] -79.3% | [4] -60.5% | [5] -71.2% | [6] -46.4% | [7] -72% | [8] -82.6% | [9] -72.8%

Cc1ccc(Nc2nccc(N(C)c3ccc4c(C)n(C)nc4c3)n2)cc1S(N)(=O)=O
active: [10] 7.5% | [5] -56.2% | [7] 5.92% | [9] -10.3%
inactive: [1] 15.6% | [3] 12.4% | [4] 21.5% | [6] 10.7% | [8] 35.7%

C[C@@]1(C(=O)Nc2ccc(F)nc2)CCCN1c1nc(Nc2cc(C3CC3)[nH]n2)c2cccn2n1
active: [5] -45.5% | [8] 5.48% | [9] -49.3%
inactive: [1] 20.5% | [10] 15.3% | [3] 11.3% | [4] 14.5% | [6] 40.9% | [7] 21.9%

CN1[C@@H]2CC[C@H]1/C(=C\c1ccccc1)C1=C2[C@@H](c2ccccc2)C(C#N)=C(N)O1
inactive: [1] 78.6% | [10] 94.8% | [3] 90.6% | [4] 92.7% | [5] 78.7% | [6] 74% | [7] 48.3% | [8] 73.4% | [9] 80.4%

CO/C=C/C(=O)c1cc2cnc3c(=N)cc(NC(=O)C(C)C)c([nH]1)c23
inactive: [6] 23.8% | [7] 19.3%
active: [1] -11.9% | [10] -13.2% | [3] -18.7% | [4] 5.42% | [5] -16% | [8] -44.6% | [9] -33.8%

COC[C@@H](C)n1c(C2CCOCC2)nc2c1C1C=C(OC)C(c3c(C)noc3C)=CC1N=C2 (some centres undefined)
active: [6] -1.23%
inactive: [1] 48.5% | [3] 51.5% | [4] 59.4% | [5] 11.1% | [7] 42.6% | [8] 48.6% | [9] 31.9%

O=c1[nH]c(N2CCOCC2)nc2scc(-c3ccccc3)c12
inactive: [1] 87.2% | [10] 95% | [3] 91.3% | [4] 110% | [5] 79.7% | [6] 77% | [7] 86.8% | [8] 95.2%
